The values that follow come from PubChem BioAssay (Tox21).

Values joined by “and” are separate entries in the source; they are usually repeats but may differ in a detail not shown here. Equal values may be shown once. Inconclusive results are not listed. A number with no mark means an inactive call. Active and inactive are the calls of the source. Calls come from the whole dose curve; as a rule, active = well fitted cell-killing curve with a large enough effect in the repeat runs; inconclusive = weak or mixed curves; inactive = no such curve, though single readings can be large or run the other way.
% is set by controls: 0 for no effect and ±100 for the full control effect; potency is the fitted concentration of half-maximal effect.

This assay is described as follows: qHTS assay to identify small molecule agonists of the peroxisome proliferator-activated receptor delta (PPARd) signaling pathway - cell viability counter screen (AID 743211). Note: nearly all actives have a fitted effect of over 55% in size. Particulars: PPARd-bla HEK293H viability, CellTiter-Glo luminescence, 17 h; series mostly up to 62.6 µM; activity change, negative = cytotoxicity: at the top concentration. In outline: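 Read-out: CellTiter-Glo luminescence, 30 min RT, measured in the same wells as the beta-lactamase reporter. Cells: GeneBLAzer PPAR delta UAS-bla HEK293H, 3000 cells/well, compound exposure 17 h at 37C.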
As to `CC(C)(c1ccccc1)c1ccc(Nc2ccc(C(C)(C)c3ccccc3)cc2)cc1`, the Potency result is “inactive”.

For `CN(C)c1ccc(C(=C2C=CC(=[N+](C)C)C=C2)c2ccccc2)cc1`, the Potency was 347 nM (active) and 1.33 µM (active).

Consider `CCN(CC)c1ccc2c(C)cc(=O)oc2c1`, for which the Potency result is “inactive”.

As to `O=C(O[C@@H]1Cc2c(O)cc(O)cc2O[C@@H]1c1cc(O)c(O)c(O)c1)c1cc(O)c(O)c(O)c1`, the Potency result is “inactive”.

As to `CC(C)(C)NCC(O)c1cc(O)cc(O)c1` (stereo unspecified), the “activity change, negative = cytotoxicity” value was -6.28%.

Regarding `Oc1c(Cl)cc(Cl)c(Cl)c1Cc1c(O)c(Cl)cc(Cl)c1Cl`, the Potency is 27.5 µM (active) and 13.3 µM (active).

Regarding `CCCCCCCCCCCCCC[P+](CCCC)(CCCC)CCCC`, the Potency was 6.88 µM (active) and 8.71 µM (active).

For `CC(C(O)c1ccc(O)cc1)N1CCC(Cc2ccccc2)CC1` (stereo unspecified), the “activity change, negative = cytotoxicity” value was 0.0301%.

With `Nc1ccc2cc3ccccc3cc2c1`, the Potency entry was “inactive”.

On to `Cc1cc(C2(c3cc(C)c(O)cc3C)OS(=O)(=O)c3ccccc32)c(C)cc1O`, for which the Potency result was “inactive”.

On to `O=C1NCC2(CCN(CCc3ccccc3)CC2)O1`, for which the “activity change, negative = cytotoxicity” value was 1.06%.

In the case of `O=C(Oc1ccccc1)c1ccccc1O`, the Potency entry is “inactive”.

`Nc1ccc(O)cc1`: the “activity change, negative = cytotoxicity” value is 6.37%.

`CC(C)(C)NC(=O)[C@@H]1CN(Cc2cccnc2)CCN1C[C@@H](O)C[C@@H](Cc1ccccc1)C(=O)N[C@H]1c2ccccc2C[C@H]1O`: the Potency entry was “inactive”.

In the case of `CC(C)(C)c1ccc(O)c(C(C)(C)C)c1`, the Potency was 38.7 µM (active) and 49 µM (active).

On to `O`, for which the Potency entry is “inactive”.

Turning to `CCCCCCCCCCCCCCCCCl`, the “activity change, negative = cytotoxicity” value was 0.0838% [at 29.1 µM].

`CC(C)(C)c1ccccc1`: the “activity change, negative = cytotoxicity” value was 3.51%.

Turning to `NCCO`, the “activity change, negative = cytotoxicity” value was -0.855%.

On to `CC(C)CCOCc1ccccc1`, for which the “activity change, negative = cytotoxicity” value is -1.94%.

Turning to `CCC(CO)(CO)COCC(CC)(CO)CO`, the “activity change, negative = cytotoxicity” value was -0.106%.

Turning to `CCCN[C@H]1CCc2nc(N)sc2C1`, the Potency entry was “inactive”.

As for `O=C(Nc1ccccc1SSc1ccccc1NC(=O)c1ccccc1)c1ccccc1`, the Potency is 19.6 µM (active) and 12.3 µM (active).

Turning to `O=C1OC2(c3ccc(O)cc3Oc3cc(O)ccc32)c2ccccc21`, the Potency result is “inactive”.

On to `COc1ccc(CCN(C)CCCC(C#N)(c2ccc(OC)c(OC)c2)C(C)C)cc1OC` (stereo unspecified), for which the “activity change, negative = cytotoxicity” value is -7.71%.

Consider `CCCCC/C=C/CC1CC(=O)OC1=O` (stereo unspecified), for which the “activity change, negative = cytotoxicity” value is 4.16%.

On to `CNCCC(Oc1ccc(C(F)(F)F)cc1)c1ccccc1` (stereo unspecified), for which the Potency was 27.2 µM (active) and 29.8 µM (active).

For `CCCCCC(=O)O[C@]1(C(C)=O)CC[C@H]2[C@@H]3CCC4=CC(=O)CC[C@]4(C)[C@H]3CC[C@@]21C`, the Potency was 48.6 µM (active) and 29.8 µM (active).

Take `c1cc(C(c2ccc(OCC3CO3)cc2)C(c2ccc(OCC3CO3)cc2)c2ccc(OCC3CO3)cc2)ccc1OCC1CO1` (stereo unspecified): the Potency result was “inactive”.

Take `COc1ccc(CCN2CCC(Nc3nc4ccccc4n3Cc3ccc(F)cc3)CC2)cc1`: the Potency was 2.81 µM (active) and 7.5 µM (active).

Regarding `Nc1nc(=S)c2[nH]cnc2[nH]1`, the “activity change, negative = cytotoxicity” value is -10.3%.
